Test results from article PMC4336329 (PLoS ONE, 2015).
Among all 310,000 compounds or so, about 14,000 (4.5%) showed an effect of 50% or more. Effects have a minus sign here. Many of the other results were omitted from the sample, so strong results are more common in it than they were.
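Also: peak tail current of the secondary pulse compared with the same well before compound.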

Each compound was assayed against human ether-à-go-go-related gene (hERG) potassium channel (human, UniProt Q12809) (assay: primary screen, population patch clamp on CHO cells stably expressing hERG; higher = less effect of the substance).
human ether-à-go-go-related gene (hERG) potassium channel, sequence (Q12809 whole entry, looked up): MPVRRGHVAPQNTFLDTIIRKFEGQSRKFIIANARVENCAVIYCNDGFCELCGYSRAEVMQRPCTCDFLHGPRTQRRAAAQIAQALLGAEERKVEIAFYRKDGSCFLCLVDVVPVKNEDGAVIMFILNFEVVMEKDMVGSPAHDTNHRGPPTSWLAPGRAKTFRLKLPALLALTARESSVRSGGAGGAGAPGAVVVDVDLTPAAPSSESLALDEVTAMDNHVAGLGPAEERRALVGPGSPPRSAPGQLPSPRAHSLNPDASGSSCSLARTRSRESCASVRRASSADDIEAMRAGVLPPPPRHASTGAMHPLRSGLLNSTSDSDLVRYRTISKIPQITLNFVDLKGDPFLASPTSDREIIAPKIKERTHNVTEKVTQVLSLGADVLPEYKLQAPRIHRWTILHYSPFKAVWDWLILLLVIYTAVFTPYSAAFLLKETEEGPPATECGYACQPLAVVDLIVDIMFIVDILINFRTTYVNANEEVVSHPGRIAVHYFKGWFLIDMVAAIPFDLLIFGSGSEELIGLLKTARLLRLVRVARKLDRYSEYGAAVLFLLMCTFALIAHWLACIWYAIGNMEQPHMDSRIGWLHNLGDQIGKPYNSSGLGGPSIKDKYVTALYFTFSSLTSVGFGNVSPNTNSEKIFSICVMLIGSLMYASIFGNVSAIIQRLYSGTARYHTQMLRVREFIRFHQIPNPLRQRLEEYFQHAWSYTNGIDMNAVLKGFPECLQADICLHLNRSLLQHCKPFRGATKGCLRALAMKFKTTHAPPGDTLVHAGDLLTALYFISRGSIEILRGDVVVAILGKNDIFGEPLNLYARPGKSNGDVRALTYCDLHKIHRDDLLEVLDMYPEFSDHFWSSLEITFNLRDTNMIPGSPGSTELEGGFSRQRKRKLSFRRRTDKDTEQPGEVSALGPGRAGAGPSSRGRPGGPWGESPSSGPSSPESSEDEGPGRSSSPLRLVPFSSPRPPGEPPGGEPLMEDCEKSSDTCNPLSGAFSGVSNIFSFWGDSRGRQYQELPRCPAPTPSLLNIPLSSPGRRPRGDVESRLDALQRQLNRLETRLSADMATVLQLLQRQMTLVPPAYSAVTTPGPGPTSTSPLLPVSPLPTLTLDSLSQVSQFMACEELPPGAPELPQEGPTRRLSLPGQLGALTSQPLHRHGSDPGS
`O=C(C1CCN(c2ncnc3c2nc2n3CCCCC2)CC1)N1CCCCC1` was tested, and the “hERG current change (%, negative = inhibition) at 10uM” value was 16%. For `O=c1oc2cc([N+](=O)[O-])ccc2nc1/C=C(\O)c1cccc(Br)c1`, the “hERG current change (%, negative = inhibition) at 10uM” value was 4.15%. For `CC(=O)n1cc([C@@H]2C=C(C(=O)Nc3ccccc3)O[C@H](OCCCCO)C2)c2ccccc21`, the “hERG current change (%, negative = inhibition) at 10uM” value was -54.5%. `C=CCN=C(C)C1=C(O)CCC1=O` was tested, and the “hERG current change (%, negative = inhibition) at 10uM” value was 16.5%. `Cc1ccc(C(C)C)cc1OCC(=O)NNC(=O)Nc1ccccc1` was tested, and the “hERG current change (%, negative = inhibition) at 10uM” value was 28.3%. In the case of `CCOc1ccc(-c2nc(CN3CCCC(C(=O)N4CCOCC4)C3)c(C)o2)cc1` (stereo not drawn), the “hERG current change (%, negative = inhibition) at 10uM” value is reported as -26.5%. For `CN(Cc1cnn(C)c1)C(=O)C1CCC(=O)N(Cc2cccc(F)c2)C1` (stereo not drawn), the “hERG current change (%, negative = inhibition) at 10uM” value was -49.8%. With `COc1ccc(CC(=O)N2CCN(c3ccc(F)cc3)CC2)cc1` the “hERG current change (%, negative = inhibition) at 10uM” value was 1.52%. In the case of `Cc1ccc(CN2CCN(Cc3cnc(C)[nH]3)CC2CCO)cc1` (stereo not drawn), the “hERG current change (%, negative = inhibition) at 10uM” value is reported as 10.8%. For `O=C1NC(=O)C(=Cc2ccc(N3CCOCC3)cc2)C(=O)N1`, the “hERG current change (%, negative = inhibition) at 10uM” value was 12.9%. With `O=C1C2CCCCN2C(=O)N1CCCCN1CCN(c2cccc(Cl)c2)CC1` (stereo not drawn) the “hERG current change (%, negative = inhibition) at 10uM” value was -60.6%. With `Cc1ccc2c(c1)N(CCC(=O)NCCCN1CCCC1)C(=O)CO2` the “hERG current change (%, negative = inhibition) at 10uM” value was 12.7%. For `CCOC(=O)N1CCN(C(=O)COc2cccc3c2CCN(Cc2cccc(C)c2)C3=O)CC1`, the “hERG current change (%, negative = inhibition) at 10uM” value was -53.6%. For `CCOC(=O)c1ccc(NC(=O)c2cc3c(s2)CCC3)cc1`, the “hERG current change (%, negative = inhibition) at 10uM” value was 6.15%. For `CCN1CCN(c2nc(-c3cccs3)nc3ccccc23)CC1`, the “hERG current change (%, negative = inhibition) at 10uM” value was -70.8%. In the case of `CCN(CC)c1ccc(NC(=O)c2ccc(Br)o2)cc1`, the “hERG current change (%, negative = inhibition) at 10uM” value is reported as -24.3%. With `O=C(COc1ccc(Cl)cc1Cl)Nc1ccc(CN2CCOCC2)cc1` the “hERG current change (%, negative = inhibition) at 10uM” value was 15.4%. For `COc1ccc(CCNC(=O)/C(C#N)=C/c2ccc(OCC(=O)NCC3CCCO3)cc2)cc1OC` (stereo not drawn), the “hERG current change (%, negative = inhibition) at 10uM” value was 11.7%. In the case of `COc1ccc(/C=C2\SC(=S)N(CCCC(=O)NC3CCCC3)C2=O)cc1OC`, the “hERG current change (%, negative = inhibition) at 10uM” value is reported as -12.2%. With `CCc1cccc(C)c1NC(=O)CN(C)Cc1ccccc1F.O=C(O)C(=O)O` the “hERG current change (%, negative = inhibition) at 10uM” value was -23.8%. With `CCc1ccc(OCC(=O)Nc2ccc(S(=O)(=O)Nc3cc(C)on3)cc2)c(Br)c1` the “hERG current change (%, negative = inhibition) at 10uM” value was -19.7%. For `O=C(O)C12C[C@H]3C[C@@H](C1)CC(n1ncc(N4CCN(c5ccccc5)CC4)c(Cl)c1=O)(C3)C2`, the “hERG current change (%, negative = inhibition) at 10uM” value was 9.94%. In the case of `Cc1ccc(C(=O)NCCSC2CCCCC2)cc1S(=O)(=O)Nc1ccccc1`, the “hERG current change (%, negative = inhibition) at 10uM” value is reported as -2.9%. For `COc1cccc(CN(C)C(=O)c2ccc3nccnc3c2)c1`, the “hERG current change (%, negative = inhibition) at 10uM” value was -6.89%. In the case of `O=CNc1ccc(OP(=O)(Oc2ccccc2)Oc2ccccc2)cc1`, the “hERG current change (%, negative = inhibition) at 10uM” value is reported as -61.7%. With `O=C(NC(=S)Nc1ccc(CN2CCCCC2)cc1)c1cc2ccccc2o1` the “hERG current change (%, negative = inhibition) at 10uM” value was -24.3%. For `CCS(=O)(=O)c1nc(S(=O)(=O)c2ccc(C)cc2)c(NCCCN2CCCC2=O)s1`, the “hERG current change (%, negative = inhibition) at 10uM” value was -11.3%. `O=C(Cc1csc(NC(=O)Nc2ccc(Cl)cc2)n1)NCc1ccccn1` was tested, and the “hERG current change (%, negative = inhibition) at 10uM” value was -44.7%. `CC(C)(C)SCCNC(=O)c1ccc(Cl)c(S(=O)(=O)N2CCOCC2)c1` was tested, and the “hERG current change (%, negative = inhibition) at 10uM” value was -6.74%. `Cl.NC(=NCCc1ccccc1)c1cccc([N+](=O)[O-])c1` was tested, and the “hERG current change (%, negative = inhibition) at 10uM” value was -57.7%. `CC(Oc1ccc2ccc(=O)oc2c1)C(=O)NCCCn1ccnc1` (stereo not drawn) was tested, and the “hERG current change (%, negative = inhibition) at 10uM” value was 28.5%. In the case of `CCc1cccc(NC(=O)c2cnn(-c3ccccc3)c2C)c1`, the “hERG current change (%, negative = inhibition) at 10uM” value is reported as -56%. `O=C(CCN1C(=O)/C(=C/C=C/c2ccccc2)SC1=S)Nc1nc2ccccc2s1` was tested, and the “hERG current change (%, negative = inhibition) at 10uM” value was 18.3%. `N#C/C(=C\c1ccc(N2CCCC2)c([N+](=O)[O-])c1)c1nc2ccccc2[nH]1` was tested, and the “hERG current change (%, negative = inhibition) at 10uM” value was -35.5%. In the case of `O=C(NCCCc1ccccc1)c1cc(COc2c(F)cccc2F)on1`, the “hERG current change (%, negative = inhibition) at 10uM” value is reported as -6.23%. For `Cc1ccc(CC(=O)N2CCN(Cc3ccccc3)CC2)cc1`, the “hERG current change (%, negative = inhibition) at 10uM” value was 4.07%. For `COc1ccc(OC)c(Nc2ncnc3ccccc23)c1.Cl`, the “hERG current change (%, negative = inhibition) at 10uM” value was -18.6%. In the case of `C=CCNc1nc(Nc2ccc([N+](=O)[O-])cc2)nc(OC)n1`, the “hERG current change (%, negative = inhibition) at 10uM” value is reported as -14.1%. `CC(C)CCNS(=O)(=O)c1cc2c3c(c1)CCN3C(=O)CC2` was tested, and the “hERG current change (%, negative = inhibition) at 10uM” value was 2.2%. For `CCN(CC)c1cc(C)c2cc(NC(=O)c3ccc(Br)o3)ccc2n1`, the “hERG current change (%, negative = inhibition) at 10uM” value was -76.1%. `COCCNS(=O)(=O)c1cccc2cccnc12` was tested, and the “hERG current change (%, negative = inhibition) at 10uM” value was 11.6%. `O=C(CN(C(=O)c1csnn1)c1cccc2ccccc12)NC1CCCC1` was tested, and the “hERG current change (%, negative = inhibition) at 10uM” value was -2.34%. For `CCN(CC)c1ncc(C#N)c(N)n1`, the “hERG current change (%, negative = inhibition) at 10uM” value was 8.37%. In the case of `COC(=O)CN(C(=S)Nc1ccccc1)C1CC(=O)N(c2ccc(OC)cc2)C1=O` (stereo not drawn), the “hERG current change (%, negative = inhibition) at 10uM” value is reported as -6.5%. For `CC(=O)Nc1cccc(NC(=O)CSc2nnc(NC(=O)c3ccco3)s2)c1`, the “hERG current change (%, negative = inhibition) at 10uM” value was 4.45%.
